Measurements as given in article PMC5700166.
Residue numbers refer to the chain shown, from its start.

Legend:
Assay in all cases: protein-binding microarray (PBM); PBM: ~300 nM protein, 6 mM HEPES pH 7.8, 80 mM KCl, 0.5 mM EDTA, 0.5 mM EGTA, 6% glycerol, 35 ng/ul poly-dIdC, 1% milk, 1 h, room temperature; Ap Aiptasia and Nv Nematostella (sea anemones) / Co Capsaspora / Aq Amphimedon (sponge) / Dm Drosophila / Hu human; RHD is the Rel homology domain; high values mean tight binding
Conditions in all cases: dsDNA, one strand shown
GST-Ap-NF-kB RHD = molecular target: T1, GST-Ap-NF-kB RHD (Exaiptasia pallida (Aiptasia), UniProt A0A913YAJ5 2-422)
T1 sequence: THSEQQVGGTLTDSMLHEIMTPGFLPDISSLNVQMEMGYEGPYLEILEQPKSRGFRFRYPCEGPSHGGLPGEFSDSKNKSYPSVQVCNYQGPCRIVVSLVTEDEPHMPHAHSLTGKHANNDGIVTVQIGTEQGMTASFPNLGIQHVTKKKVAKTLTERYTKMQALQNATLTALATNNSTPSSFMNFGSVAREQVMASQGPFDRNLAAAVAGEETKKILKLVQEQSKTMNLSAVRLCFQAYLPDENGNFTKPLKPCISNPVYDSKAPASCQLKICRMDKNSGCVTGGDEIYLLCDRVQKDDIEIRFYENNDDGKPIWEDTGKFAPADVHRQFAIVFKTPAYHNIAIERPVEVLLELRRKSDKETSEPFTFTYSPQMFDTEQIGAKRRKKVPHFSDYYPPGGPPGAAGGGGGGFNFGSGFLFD

[1] = molecular target: T2, GST-Nv-NF-kB (Cys allele) (Nematostella vectensis, UniProt E5G601 2-411)
T2 sequence: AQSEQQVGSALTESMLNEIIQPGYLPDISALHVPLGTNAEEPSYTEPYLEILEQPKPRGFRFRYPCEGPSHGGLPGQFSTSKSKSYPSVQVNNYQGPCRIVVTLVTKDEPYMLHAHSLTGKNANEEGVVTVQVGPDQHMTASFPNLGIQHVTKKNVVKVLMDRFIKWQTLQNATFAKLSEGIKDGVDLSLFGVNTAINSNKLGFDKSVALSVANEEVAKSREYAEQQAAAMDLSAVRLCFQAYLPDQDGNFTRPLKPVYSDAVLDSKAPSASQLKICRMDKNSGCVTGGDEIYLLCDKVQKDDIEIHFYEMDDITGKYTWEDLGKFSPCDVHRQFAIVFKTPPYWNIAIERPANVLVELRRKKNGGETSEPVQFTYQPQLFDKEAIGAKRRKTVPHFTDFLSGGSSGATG

[2] = molecular target: T3, GST-Nv-NF-kB (Ser allele) (Nematostella vectensis, UniProt A7UNT2 2-411)
T3 sequence: T2 sequence with Q21R, C66S, S207N, E215Q, V217A, E225K, A268E, D399E

GST-Co-NF-kB = molecular target: T4, GST-Co-NF-kB (Capsaspora owczarzaki, UniProt F1ARL5 200-546)
T4 sequence: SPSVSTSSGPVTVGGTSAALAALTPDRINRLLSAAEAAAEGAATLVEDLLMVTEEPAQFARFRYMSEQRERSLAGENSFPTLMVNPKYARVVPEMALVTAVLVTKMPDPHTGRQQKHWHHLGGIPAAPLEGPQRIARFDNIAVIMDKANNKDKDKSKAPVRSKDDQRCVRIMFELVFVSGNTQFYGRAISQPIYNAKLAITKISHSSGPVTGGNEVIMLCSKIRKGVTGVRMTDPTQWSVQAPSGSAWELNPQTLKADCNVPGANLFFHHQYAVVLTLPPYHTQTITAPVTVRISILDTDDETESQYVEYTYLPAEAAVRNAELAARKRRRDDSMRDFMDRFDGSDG

GST-Dm-Relish = molecular target: T5, GST-Dm-Relish (Drosophila melanogaster, UniProt Q94527 99-473)
T5 sequence: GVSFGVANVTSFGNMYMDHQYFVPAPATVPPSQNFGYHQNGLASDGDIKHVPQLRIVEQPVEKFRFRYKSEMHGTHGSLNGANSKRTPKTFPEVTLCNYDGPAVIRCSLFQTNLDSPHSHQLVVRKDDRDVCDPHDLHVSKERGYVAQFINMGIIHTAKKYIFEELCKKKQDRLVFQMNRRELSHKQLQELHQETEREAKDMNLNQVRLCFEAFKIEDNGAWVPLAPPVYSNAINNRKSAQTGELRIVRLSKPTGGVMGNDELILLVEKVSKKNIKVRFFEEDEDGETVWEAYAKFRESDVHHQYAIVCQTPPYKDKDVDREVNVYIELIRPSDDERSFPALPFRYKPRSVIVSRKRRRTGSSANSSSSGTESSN

GST-Aq-NF-kB = molecular target: T6, GST-Aq-NF-kB (Amphimedon queenslandica, UniProt A9Y5G7 2-389)
T6 sequence: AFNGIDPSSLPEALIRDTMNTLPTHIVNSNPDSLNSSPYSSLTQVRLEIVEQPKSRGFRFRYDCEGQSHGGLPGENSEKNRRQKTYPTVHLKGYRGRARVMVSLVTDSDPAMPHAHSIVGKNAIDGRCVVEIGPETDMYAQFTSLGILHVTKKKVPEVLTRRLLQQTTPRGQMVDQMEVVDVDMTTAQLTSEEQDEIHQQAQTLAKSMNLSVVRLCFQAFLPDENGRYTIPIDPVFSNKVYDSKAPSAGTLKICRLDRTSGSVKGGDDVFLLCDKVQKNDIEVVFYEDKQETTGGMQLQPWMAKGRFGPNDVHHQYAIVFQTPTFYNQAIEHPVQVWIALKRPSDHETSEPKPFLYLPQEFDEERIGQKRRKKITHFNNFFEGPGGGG

GST-Hu-p50 = GST-Hu-p50 (Homo sapiens, UniProt P19838 7-356)
Chain of GST-Hu-p50 (P19838 7-356): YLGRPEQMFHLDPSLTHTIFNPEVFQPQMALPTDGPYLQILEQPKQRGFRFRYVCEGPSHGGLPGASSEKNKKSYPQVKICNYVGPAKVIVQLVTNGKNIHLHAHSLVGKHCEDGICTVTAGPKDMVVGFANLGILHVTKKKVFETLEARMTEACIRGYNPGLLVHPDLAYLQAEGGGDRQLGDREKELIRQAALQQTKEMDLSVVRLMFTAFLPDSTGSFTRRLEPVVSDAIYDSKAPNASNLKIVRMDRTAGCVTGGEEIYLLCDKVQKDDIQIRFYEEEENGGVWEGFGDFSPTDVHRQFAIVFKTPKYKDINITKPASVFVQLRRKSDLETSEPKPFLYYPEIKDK

| Sequence | binding signal (GST-Ap-NF-kB RHD) [z-score] | binding signal [1] [z-score] | binding signal [2] [z-score] | binding signal (GST-Co-NF-kB) [z-score] | binding signal (GST-Dm-Relish) [z-score] | binding signal (GST-Aq-NF-kB) [z-score] | binding signal (GST-Hu-p50) [z-score] |
| --- | --- | --- | --- | --- | --- | --- | --- |
| CCGATTAACATCAAACATCCCCTTGATGTTAATCGGGTCTTGATTCGCTTGACGCTGCTG | 6.4 | 7.13 | 7.29 | 2.37 | 6.75 | 6.17 | 5.4 |
| CCGATTAACATCAGGGAAAACAATGATGTTAATCGGGTCTTGATTCGCTTGACGCTGCTG | 3.05 | 4.96 | 6.37 | 5.48 | 1.47 | 3.34 | 3.66 |
| CCGATTAACATCAGGATTCTCCCTGATGTTAATCGGGTCTTGATTCGCTTGACGCTGCTG | 3.03 | 4.71 | 3.05 | 1.79 | 1.49 | 6.5 | 3.33 |
| CCGATTAACATCAAGGGGATTCCTGATGTTAATCGGGTCTTGATTCGCTTGACGCTGCTG | 10.4 | 10.4 | 9.96 | 2.68 | 9.9 | 7.84 | 7.29 |
| CCGATTAACATCAAATTCCCGCCTGATGTTAATCGGGTCTTGATTCGCTTGACGCTGCTG | 3.27 | 4.23 | 4.63 | 3.86 | 3.49 | 3.39 | 3.12 |
| CCGATTAACATCAATTATTCCCCTGATGTTAATCGGGTCTTGATTCGCTTGACGCTGCTG | 6.67 | 9.08 | 9.75 | 9.22 | 5.24 | 5.63 | 6.11 |
| CCGATTAACATCAAGGGTTTCCCTGATGTTAATCGGGTCTTGATTCGCTTGACGCTGCTG | 4.12 | 4.79 | 4.07 | 3.82 | 7.83 | 5.56 | 3.28 |
| CCGATTAACATCAAGTTTTCCCCTGATGTTAATCGGGTCTTGATTCGCTTGACGCTGCTG | 8.03 | 8.76 | 11.2 | 10.3 | 6.09 | 6.59 | 6.59 |
| CCGATTAACATCAGGGGAAACCCTGATGTTAATCGGGTCTTGATTCGCTTGACGCTGCTG | 10.2 | 11.4 | 10.8 | 7.22 | 10 | 9.57 | 7.44 |
| CCGATTAACATCAGACATCCCCCTGATGTTAATCGGGTCTTGATTCGCTTGACGCTGCTG | 5.54 | 5.65 | 5.36 | 3.71 | 5.06 | 5.17 | 4.88 |
| CCGATTAACATCAGGGAAGACCCTGATGTTAATCGGGTCTTGATTCGCTTGACGCTGCTG | 4.49 | 5.72 | 3.5 | 1.33 | 7.97 | 7.06 | 3.16 |
| CCGATTAACATCAGGGGCAGTACTGATGTTAATCGGGTCTTGATTCGCTTGACGCTGCTG | 2.61 | 1.84 | 1.28 | 1.64 | 3.44 | 4.35 | 2.94 |
| CCGATTAACATCAGGAGCCCCCCTGATGTTAATCGGGTCTTGATTCGCTTGACGCTGCTG | 5.02 | 3.27 | 2.66 | 2.66 | 6.02 | 5.04 | 4.41 |
| CCGATTAACATCAGGGTATACCCTGATGTTAATCGGGTCTTGATTCGCTTGACGCTGCTG | 4.43 | 3.42 | 2.44 | 2.48 | 4.16 | 6.04 | 2.22 |
| CCGATTAACATCAATTTTTCCCCTGATGTTAATCGGGTCTTGATTCGCTTGACGCTGCTG | 7 | 8.62 | 11.5 | 11.2 | 5.15 | 5.96 | 6.59 |
| CCGATTAACATCAGGGGAAACGATGATGTTAATCGGGTCTTGATTCGCTTGACGCTGCTG | 4.89 | 6.2 | 8.83 | 6.65 | 1.87 | 3.92 | 4.62 |
| CCGATTAACATCAAATTCCCATGTGATGTTAATCGGGTCTTGATTCGCTTGACGCTGCTG | 2.41 | 4.08 | 4.15 | 1.96 | 3.99 | 2.58 | 3.09 |
| CCGATTAACATCAGGGGGATTAATGATGTTAATCGGGTCTTGATTCGCTTGACGCTGCTG | 6.25 | 6.39 | 7.21 | 6.77 | 5.97 | 5.39 | 6.36 |
| CCGATTAACATCAGAACTCCCCCTGATGTTAATCGGGTCTTGATTCGCTTGACGCTGCTG | 7.91 | 6.48 | 7.12 | 6.15 | 5.58 | 6.48 | 7.11 |
| CCGATTAACATCAGGGAATATACTGATGTTAATCGGGTCTTGATTCGCTTGACGCTGCTG | 3.5 | 3.81 | 4.1 | 3.18 | 4.01 | 4.33 | 2.3 |
| CCGATTAACATCAGGGAAACACCTGATGTTAATCGGGTCTTGATTCGCTTGACGCTGCTG | 5.49 | 6.62 | 6.01 | 2.74 | 6.92 | 7.75 | 5.15 |
| CCGATTAACATCAGGGGGTTGGATGATGTTAATCGGGTCTTGATTCGCTTGACGCTGCTG | 4.25 | 3.25 | 4.6 | 2.05 | 4.45 | 3.38 | 4.51 |
| CCGATTAACATCAGGACAACCCCTGATGTTAATCGGGTCTTGATTCGCTTGACGCTGCTG | 3.21 | 3.16 | 1.17 | 1.02 | 2.63 | 5.78 | 2.98 |
| CCGATTAACATCAGGGAAAATAATGATGTTAATCGGGTCTTGATTCGCTTGACGCTGCTG | 3.42 | 6.84 | 8.05 | 5.52 | 2.1 | 4.47 | 4.74 |
